Data as given in PubChem BioAssay (NCATS).
Inconclusive results are not listed. Activity calls are given as the source filed them. Unless noted, calls follow the shape of the dose curve; as a rule, active = well fitted curve in the direction sought with a large enough effect; inconclusive = small, poorly fitted or top-dose-only effect, or another doubt; inactive = no such curve, though single readings can be large; an effect the other way counts as inactive or inconclusive.

How the values were obtained:
[1] = qHTS profiling of the MIPE4 collection as inhibitors of Plasmodium falciparum (HB3) proliferation (AID 743347; call rule not given here;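 also: plate controls were DMSO vehicle wells for no effect and artemisinin wells for full effect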); conditions: P. falciparum HB3 in erythrocytes, SYBR Green DNA, 72 h; at 28.5 µM (top of the series) unless noted
Summary of the method: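 Erythrocytes infected with P. falciparum (0.3% parasitemia, 2.5% hematocrit) incubated with compounds 72 h at 37 C, 5% CO2. Lysis with saponin/Triton buffer containing SYBR Green I, overnight at room temperature in the dark; DNA fluorescence (485/535 nm) normalised to 0.29 uM artemisinin and DMSO.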

[2] = High-throughput drug toxicity screening in the BPDCN cell line Gen2.2 (AID 1224824; call rule not given here;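 also: cells exposed to compounds for 48 h before reading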); conditions: Gen2.2 BPDCN cells; at 45.8 µM (top of the series) unless noted
Summary of the method: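 Readout is ATP luminescence from Gen2.2 cells after two days of drug exposure in serum-containing medium at 37 °C. Values express percent activity, with vehicle defining full signal and 9.2 uM bortezomib defining zero.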

[3] = High-throughput drug toxicity screening in the BPDCN cell line Cal-1 (AID 1224825; call rule not given here); conditions: Cal-1 BPDCN cell viability, qHTS; at 45.8 µM (top of the series) unless noted
Summary of the method: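 Cal-1 cells, 500 per well in phenol-red-free RPMI with 10% FBS, exposed to compounds for 48 hours at 37C, 5% CO2. Viability read by CellTiter-Glo luminescence; percent activity normalized to DMSO (100%) and 9.2 uM bortezomib final (0%).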

[4] = qHTS assay for measurement of the activity of small molecule inhibitors on Zika virus induced Caspase-3 activity in human iPSC derived neural progenitor cells (hNPCs) (AID 1224857); also: % of control where 0% means no effect; nearly all actives have a fitted effect of over 65% in size
Summary of the method: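 hNPCs seeded 350 cells/well, cultured 16–20 h; compounds added 1 h before ZIKV (2 FFU/cell), 37 C 6 h. Caspase-Glo 3/7 luminescence after 30 min RT; % inhibition from induction scaled to uninfected (0%) and infected (100%) wells.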

[5] = qHTS Screen of the MIPE 4.0 Collection Against Ewings Sarcoma (RDES) (AID 1259252); also: nearly all actives have a fitted effect of over 35% in size; also: potency is read from the fitted curve at half-maximal effect
Summary of the method: (§1)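 Viability screen: 48 h incubation at 37C, 95% humidity, 5% CO2 with serially titrated compound, followed by CellTiter-Glo readout.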

[6] = qHTS Screen of the MIPE 4.0 Collection Against Ewings Sarcoma (TC32) (AID 1259256); also: nearly all actives have a fitted effect of over 45% in size; also: potency is read from the fitted curve at half-maximal effect
Summary of the method: as §1

[7] = qHTS assay to identify small molecule inhibitors of chordoma cells - UCH-1 (AID 1259355); also: nearly all actives have a fitted effect of over 55% in size; also: potency is read from the fitted curve at half-maximal effect
Summary of the method: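 Cells (800/well) were seeded and left overnight at 37 C, 5% CO2, then treated with drugs at 15 concentrations plus a combination mix of auranofin, camptothecin, doxorubicin, rubitecan and topotecan. Viability after 48hr was read by CellTiter-Glo luminescence.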

[8] = qHTS Screen of the MIPE 4.0 Collection Against Ewings Sarcoma (TC71) (AID 1259253); also: nearly all actives have a fitted effect of over 40% in size; also: potency is read from the fitted curve at half-maximal effect
Summary of the method: as §1

[9] = qHTS Screen of the MIPE 4.0 Collection Against Ewings Sarcoma (EW8) (AID 1259255); also: nearly all actives have a fitted effect of over 35% in size; also: potency is read from the fitted curve at half-maximal effect;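 as to viability: 100% = DMSO-treated cells and 0% = medium-only wells without cells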
Summary of the method: as §1

Structure (SMILES) | growth, % of control [1] | cell viability, % of control (lower = more cytotoxic) [2] | viability (% of control) [3] | Potency [4] | Potency [5] | Potency [6] | Potency [7] | Potency [8] | Potency [9]
O=C(c1ccc(F)cc1)C1CCN(CCn2c(=O)[nH]c3ccccc3c2=O)CC1 | 61.3% | 216% | 112% | inactive | inactive | inactive | inactive | – | –
Nc1nc2c(ncn2COC(CO)CO)c(=O)[nH]1 | 49% | 5.03% | 3.13% | inactive | 26.4 µM (active) | inactive | inactive | 23.5 µM (active) | –
C[C@H]1c2cccc(O)c2C(O)=C2C(=O)[C@]3(O)C(O)=C(C(N)=O)C(=O)[C@@H](N(C)C)[C@@H]3[C@@H](O)[C@@H]21 | 12.4% | 12.3% | 19.9% | inactive | – | inactive | inactive | – | –
CC(C)(Oc1ccc(C2CC2(Cl)Cl)cc1)C(=O)O (stereo not given) | 81.2% [at 57.5 µM] | 77.7% [at 92.2 µM] | 9.42% [at 92.2 µM] | inactive | 8.55 µM (active) | 42.9 µM (active) | inactive | – | 7.62 µM (active)
CC(C(=O)O)c1cccc(C(=O)c2ccccc2)c1 (stereo not given) | – | 152% | 103% | inactive | 7.43 µM (active) | 14.8 µM (active) | inactive | – | –
NCCS(=O)(=O)O | 110% | 573% | 133% | inactive | inactive | – | inactive | – | inactive
CC(C)NCC(O)COc1ccc(CCOCC2CC2)cc1 (stereo not given) | 57.9% | 88.1% | 97% | inactive | inactive | inactive | inactive | inactive | –
OCCN1CCN(CCCN2c3ccccc3Sc3ccc(C(F)(F)F)cc32)CC1 | 10.5% | 85.8% | 6.77% | inactive | – | 23.5 µM (active) | 31.6 µM (active) | – | –
NS(=O)(=O)c1cc2c(cc1Cl)NCNS2(=O)=O | 40.8% | 159% | 125% | inactive | inactive | inactive | – | – | inactive
Cc1cc(C(C)(C)C)c(O)c(C)c1CC1=NCCN1 | 98.3% | 97.9% | 110% | inactive | – | – | – | – | –
CN(C)c1nc(N(C)C)nc(N(C)C)n1 | 101% | 97.5% | 106% | inactive | inactive | inactive | inactive | – | inactive
NC12CC3CC(CC(C3)C1)C2 | 4.58% | 60.9% | 9.3% | inactive | – | – | inactive | – | –
CN1CCC(=C2c3ccccc3CC(=O)c3sccc32)CC1 | 12.6% | 14.3% | 23.6% | inactive | 11.8 µM (active) | 16.6 µM (active) | inactive | – | –
O=C(CCCN1CCC(O)(c2ccc(Cl)cc2)CC1)c1ccc(F)cc1 | – | 58.3% | 48.3% | inactive | – | 20.9 µM (active) | inactive | – | –
CC12CC3CC(C)(C1)CC(N)(C3)C2 | 512% | 26.5% | 17.7% | inactive | inactive | inactive | – | inactive | inactive
Nc1c2c(nc3ccccc13)CCCC2 | 20.2% | 131% | 101% | inactive | 26.4 µM (active) | – | inactive | – | 18.7 µM (active)
NCCCCCC(=O)O | 708% | 140% | 130% | inactive | – | – | inactive | – | inactive
CC1COc2c(N3CCN(C)CC3)c(F)cc3c(=O)c(C(=O)O)cn1c23 (stereo not given) | 76.3% | 147% | 42.1% | inactive | – | inactive | inactive | – | inactive
Clc1ccccc1C(c1ccccc1)(c1ccccc1)n1ccnc1 | 5.57% | 52.9% | 74% | inactive | – | – | inactive | – | –
CC(C)NCC(O)c1ccc(O)c(O)c1 (stereo not given) | 9.05% | 46.4% | 16% | inactive | – | – | inactive | 5.9 µM (active) | 20.9 µM (active)
COc1ccc(CCN(C)CCCC(C#N)(c2ccc(OC)c(OC)c2)C(C)C)cc1OC (stereo not given) | – | 96.5% [at 92.2 µM] | 105% [at 92.2 µM] | inactive | inactive | – | – | – | inactive
Nc1ccn([C@H]2CC[C@@H](CO)O2)c(=O)n1 | 176% | 251% | 102% | inactive | inactive | inactive | – | inactive | inactive
Cn1c(=O)c2[nH]cnc2n(C)c1=O | – | 123% | 96.4% | inactive | – | – | inactive | inactive | –
CN1CCN2c3ccccc3Cc3ccccc3C2C1 (stereo not given) | 99.7% | 83.4% | 91.5% | inactive | 20.9 µM (active) | – | inactive | 16.6 µM (active) | –
O=c1c(-c2ccc(O)cc2)coc2cc(O)cc(O)c12 | 31.8% | 55.3% | 13.8% | inactive | 18.7 µM (active) | inactive | inactive | – | inactive
COc1cc2nc(N(C)CCCNC(=O)C3CCCO3)nc(N)c2cc1OC (stereo not given) | 67.3% | 230% | 115% | inactive | inactive | inactive | – | – | inactive
Cn1ccc2cc3c(cc21)CCN3C(=O)Nc1cccnc1 | 56% | 100% | 69.5% | inactive | 16.6 µM (active) | – | inactive | – | –
N[C@@H](Cc1c[nH]c2ccc(O)cc12)C(=O)O | 99.6% | 126% | 35.8% | inactive | inactive | – | inactive | – | inactive
